{
  "source": "paper PMC4336329",
  "about": "(PLoS ONE, 2015)",
  "note": "In all, about 310,000 compounds went through this assay and about 14,000 (4.5%) showed an effect of 50% or more. Effects have a minus sign here. The list comes from a sample in which strong results are over-represented; it also holds similar structures and randomly drawn compounds.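 Further: peak tail current of the secondary pulse compared with the same well before compound.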",
  "data": [
    {"molecular_target": "human ether-à-go-go-related gene (hERG) potassium channel (human, UniProt Q12809)", "sequence (Q12809 whole entry, looked up)": "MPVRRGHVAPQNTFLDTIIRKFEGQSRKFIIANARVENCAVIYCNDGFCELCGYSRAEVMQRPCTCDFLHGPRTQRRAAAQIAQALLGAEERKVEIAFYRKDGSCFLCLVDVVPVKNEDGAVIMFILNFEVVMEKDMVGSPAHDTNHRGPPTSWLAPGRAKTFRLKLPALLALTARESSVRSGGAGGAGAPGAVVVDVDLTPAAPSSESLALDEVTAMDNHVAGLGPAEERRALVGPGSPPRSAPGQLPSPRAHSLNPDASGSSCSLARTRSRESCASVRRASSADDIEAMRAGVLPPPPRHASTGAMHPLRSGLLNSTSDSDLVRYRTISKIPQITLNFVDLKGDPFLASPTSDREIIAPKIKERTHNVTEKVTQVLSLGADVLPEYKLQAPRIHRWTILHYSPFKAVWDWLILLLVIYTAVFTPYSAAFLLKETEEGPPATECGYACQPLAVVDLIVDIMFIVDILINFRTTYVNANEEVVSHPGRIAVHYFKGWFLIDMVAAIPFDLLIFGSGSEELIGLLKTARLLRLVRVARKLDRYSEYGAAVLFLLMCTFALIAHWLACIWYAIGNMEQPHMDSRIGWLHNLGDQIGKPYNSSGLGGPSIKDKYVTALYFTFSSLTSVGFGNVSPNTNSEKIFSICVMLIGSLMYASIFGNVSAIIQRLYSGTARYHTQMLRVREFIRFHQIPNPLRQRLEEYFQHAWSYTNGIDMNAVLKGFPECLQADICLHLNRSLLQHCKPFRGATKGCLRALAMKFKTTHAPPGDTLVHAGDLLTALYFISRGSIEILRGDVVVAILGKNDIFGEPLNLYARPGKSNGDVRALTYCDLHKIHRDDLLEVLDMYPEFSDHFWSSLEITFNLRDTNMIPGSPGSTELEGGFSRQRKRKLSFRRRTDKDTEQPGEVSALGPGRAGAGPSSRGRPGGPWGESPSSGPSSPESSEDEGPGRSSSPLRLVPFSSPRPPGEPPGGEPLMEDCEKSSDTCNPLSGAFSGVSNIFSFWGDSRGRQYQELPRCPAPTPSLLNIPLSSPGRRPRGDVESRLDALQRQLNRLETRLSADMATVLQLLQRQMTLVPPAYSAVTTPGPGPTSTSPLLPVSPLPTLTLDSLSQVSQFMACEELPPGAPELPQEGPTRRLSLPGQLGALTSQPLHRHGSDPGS", "assay": "primary screen, population patch clamp on CHO cells stably expressing hERG; higher = less effect of the substance", "units": {"hERG current change (%, negative = inhibition) at 10uM": "%"}, "values": [
      {"smiles": "Cc1ccsc1C(=O)C1CCCN(Cc2cc3ccccc3o2)C1", "note": "(stereo not drawn)", "hERG current change (%, negative = inhibition) at 10uM": -23.7},
      {"smiles": "CCN1CCN(C(=O)c2ccc(Cl)c(S(=O)(=O)N3CCCCC3)c2)CC1", "hERG current change (%, negative = inhibition) at 10uM": -69.8},
      {"smiles": "c1ccc(C2CC(c3ccccc3)n3ncnc3N2)cc1", "note": "(stereo not drawn)", "hERG current change (%, negative = inhibition) at 10uM": -17.3},
      {"smiles": "COc1ccc(CN2CCC(=O)N([C@H](CO)CC(C)C)CC2)cc1", "hERG current change (%, negative = inhibition) at 10uM": -2.62},
      {"smiles": "COc1cc2c(cc1OC)CN(C(=O)c1ccc(OC)c([N+](=O)[O-])c1)CC2", "hERG current change (%, negative = inhibition) at 10uM": 4.43},
      {"smiles": "CC(C)c1ccc(CN2CCC(Oc3ccc(C(=O)N4CCCC4)cc3)CC2)cc1", "hERG current change (%, negative = inhibition) at 10uM": -71.6},
      {"smiles": "Cc1nc(NC(=O)/C=C/c2ccccc2)sc1C(=O)Nc1ccccc1Cl", "hERG current change (%, negative = inhibition) at 10uM": 13.3},
      {"smiles": "COc1cc(O)c(C(CCN2CCOCC2)c2ccc3c(c2)OCO3)c(OC)c1", "note": "(stereo not drawn)", "hERG current change (%, negative = inhibition) at 10uM": -59.5},
      {"smiles": "O=c1[nH][nH]c(C(F)(F)F)c1C=NCc1ccc(Cl)cc1", "hERG current change (%, negative = inhibition) at 10uM": -1.88},
      {"smiles": "O=C(Oc1ccc2ccc(=O)oc2c1)c1ccco1", "hERG current change (%, negative = inhibition) at 10uM": -73.1},
      {"smiles": "COc1ccc(C(=O)COc2ccc3ccc(=O)oc3c2)cc1", "hERG current change (%, negative = inhibition) at 10uM": -3.32},
      {"smiles": "CCc1cc(C(=O)c2ccc(OC)cc2)c(NC(=O)CN2CCCC2)s1", "hERG current change (%, negative = inhibition) at 10uM": -12.4},
      {"smiles": "N#CCN1CCCC(C(N)=O)C1", "note": "(stereo not drawn)", "hERG current change (%, negative = inhibition) at 10uM": 0.891},
      {"smiles": "CCOC(=O)C1(CCOC)CCN(Cc2ccccc2-c2ccco2)CC1", "hERG current change (%, negative = inhibition) at 10uM": -22.4},
      {"smiles": "Cc1cccc(CN2CCc3c([nH]c4ccccc34)C2)c1", "hERG current change (%, negative = inhibition) at 10uM": -33.4},
      {"smiles": "CCOc1ccc(Cn2c3ccc(OC)cc3c3nc4ccccc4nc32)cc1", "hERG current change (%, negative = inhibition) at 10uM": 15.4},
      {"smiles": "COc1ccc(S(=O)(=O)n2cnc3ccccc32)cc1OC", "hERG current change (%, negative = inhibition) at 10uM": 12.4},
      {"smiles": "COc1ccc2nc(NCc3ccccc3)[nH]c2c1", "hERG current change (%, negative = inhibition) at 10uM": -25.4},
      {"smiles": "CC(=O)c1cccc(NS(=O)(=O)c2cc(OCC(N)=O)c(C)cc2Cl)c1", "hERG current change (%, negative = inhibition) at 10uM": 6.92},
      {"smiles": "O=C1N=C(N2CCCC2)S/C1=C\\C=C\\c1ccccc1", "hERG current change (%, negative = inhibition) at 10uM": -32.4},
      {"smiles": "Cc1ccc(C)c(COC(=O)c2cc([N+](=O)[O-])ccc2N2CCOCC2)c1", "hERG current change (%, negative = inhibition) at 10uM": 5.73},
      {"smiles": "Cn1ccc(NS(=O)(=O)c2cc(Br)ccc2Br)n1", "hERG current change (%, negative = inhibition) at 10uM": 0.158},
      {"smiles": "COc1ccc(-c2cc(-c3ccc(O)cc3)nc(N)c2C#N)cc1", "hERG current change (%, negative = inhibition) at 10uM": 3.91},
      {"smiles": "O=C(N/C(=C\\c1ccc(F)cc1)C(=O)N1CCOCC1)c1ccccc1", "hERG current change (%, negative = inhibition) at 10uM": -32},
      {"smiles": "CCc1ccc(-c2cc(C)no2)cc1S(=O)(=O)Nc1cc(C)on1", "hERG current change (%, negative = inhibition) at 10uM": 10.3},
      {"smiles": "Cc1ccc(CN2Cc3cccc4c3[C@@H](CC2=O)[C@H](O)[C@H](O)C4)cc1", "hERG current change (%, negative = inhibition) at 10uM": 19.6},
      {"smiles": "CCOC(=O)C1CCN(C(=O)c2cc3c(OC)c(OC)c(OC)cc3[nH]2)CC1", "hERG current change (%, negative = inhibition) at 10uM": 15.5},
      {"smiles": "O=C(CSc1nncn1-c1cccnc1)Nc1cccc([N+](=O)[O-])c1", "hERG current change (%, negative = inhibition) at 10uM": 4.83},
      {"smiles": "CC(=O)c1c(N2CCN(c3ccc(F)cc3)CC2)nc(=S)n(-c2ccccc2)c1C", "hERG current change (%, negative = inhibition) at 10uM": -75},
      {"smiles": "Cc1ccc(C)c(CN2CCC(CNC(=O)Nc3ccc(Br)cc3F)CC2)c1", "hERG current change (%, negative = inhibition) at 10uM": -73.4},
      {"smiles": "CC(C)CCNC(=O)C1CCN(C(=O)N(C)C)CC1", "hERG current change (%, negative = inhibition) at 10uM": 14.5},
      {"smiles": "O=C(OCC(=O)N1CCCc2ccccc21)c1ccccc1NCCO", "hERG current change (%, negative = inhibition) at 10uM": -15.9},
      {"smiles": "O=C(CCCN1C(=O)/C(=C/c2ccccc2)SC1=S)N1CCOCC1", "hERG current change (%, negative = inhibition) at 10uM": -30.1},
      {"smiles": "COc1ccc(CNC(=O)[C@H](Cc2ccccc2)NC(=O)C2CCN(C(=O)[C@H](C)N)CC2)cc1", "hERG current change (%, negative = inhibition) at 10uM": -2.78},
      {"smiles": "O=C(NCCN1CCOCC1)/C(=C\\c1ccccc1Cl)NC(=O)c1ccccc1", "hERG current change (%, negative = inhibition) at 10uM": -16.2},
      {"smiles": "O=C(O)C1CC=CCC1C(=O)NC12CC3CC(CC(C3)C1)C2", "note": "(stereo not drawn)", "hERG current change (%, negative = inhibition) at 10uM": 3.51},
      {"smiles": "CCOC(=O)c1ccc(NC(=S)N(CCCN2CCN(C)CC2)Cc2cccs2)cc1", "hERG current change (%, negative = inhibition) at 10uM": -65.4},
      {"smiles": "O=C(Cn1cncn1)NCc1cccc(OC(F)F)c1", "hERG current change (%, negative = inhibition) at 10uM": 7.23},
      {"smiles": "Cc1ccccc1C(=O)Nc1ccnn1C1CCN(Cc2ccccn2)CC1", "hERG current change (%, negative = inhibition) at 10uM": -33.9},
      {"smiles": "CCCCN(CCCC)S(=O)(=O)c1ccc(NC(=O)CN2CCOCC2)cc1", "hERG current change (%, negative = inhibition) at 10uM": -53.6},
      {"smiles": "CCN(CC(=O)NC(C)(C)C)C(=O)c1ccc(Br)cc1", "hERG current change (%, negative = inhibition) at 10uM": 2.64},
      {"smiles": "Cc1ccc(N2C(=O)C(Cc3ccc(O)cc3)NC2=S)cc1C", "note": "(stereo not drawn)", "hERG current change (%, negative = inhibition) at 10uM": -7.04},
      {"smiles": "O=c1c2ccccc2nc(/C=C/c2ccc3c(c2)OCO3)n1-c1ccccc1", "hERG current change (%, negative = inhibition) at 10uM": -26},
      {"smiles": "Cn1c(SCc2nc(-c3ccccc3)no2)nnc1-c1cccs1", "hERG current change (%, negative = inhibition) at 10uM": -2.11},
      {"smiles": "Cn1c(=O)c2c(nc(Sc3ccccc3N)n2C)n(C)c1=O", "hERG current change (%, negative = inhibition) at 10uM": 11.4},
      {"smiles": "CC/C(=N\\O)C(C)(C)/[N+]([O-])=C/c1ccc(Br)cc1", "hERG current change (%, negative = inhibition) at 10uM": 5.28},
      {"smiles": "CN(C)CCN(Cc1ccccc1)c1ccnc(N(C)C)c1C#N", "hERG current change (%, negative = inhibition) at 10uM": -26.7},
      {"smiles": "Cc1cc(NC(=O)c2c(-c3c(Cl)cccc3Cl)noc2C)n(C)n1", "hERG current change (%, negative = inhibition) at 10uM": 16},
      {"smiles": "Cc1nc2ccc(C(=O)O)cc2c2c1CC(C)S2", "note": "(stereo not drawn)", "hERG current change (%, negative = inhibition) at 10uM": -16},
      {"smiles": "Cc1cccc(C(=O)N2CCC(c3nc(-c4ccc(S(=O)(=O)N5CCOCC5)cc4)no3)CC2)c1", "hERG current change (%, negative = inhibition) at 10uM": -3.33},
      {"smiles": "Cc1cc(C)nc(NNS(=O)(=O)c2ccc(F)c(Cl)c2)n1", "hERG current change (%, negative = inhibition) at 10uM": 0.38},
      {"smiles": "Cc1ccc(SC[C@H](c2ccccc2)N2CCN(CCc3ccccc3)CCC2=O)cc1", "hERG current change (%, negative = inhibition) at 10uM": -74.7},
      {"smiles": "Clc1cccc(CNCCc2ccc3c(c2)OCO3)c1.O=C(O)C(=O)O", "hERG current change (%, negative = inhibition) at 10uM": -24},
      {"smiles": "c1ccc(CN2CCN(c3nc4ccccc4c4ccccc34)CC2)cc1", "hERG current change (%, negative = inhibition) at 10uM": -3.19}
    ]}
  ]
}
